Screening data as filed in PubChem.
MITF primary = inhibitors of human MITF; O75030; AlphaScreen MITF homodimerization, bead proximity signal; inhibition, % at 2.6 µM; 650,000 compounds, 0.91% hits; in the data active = inhibition above about 50%;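 note: 0% = vehicle wells with protein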
Target sequence (O75030 whole entry, looked up): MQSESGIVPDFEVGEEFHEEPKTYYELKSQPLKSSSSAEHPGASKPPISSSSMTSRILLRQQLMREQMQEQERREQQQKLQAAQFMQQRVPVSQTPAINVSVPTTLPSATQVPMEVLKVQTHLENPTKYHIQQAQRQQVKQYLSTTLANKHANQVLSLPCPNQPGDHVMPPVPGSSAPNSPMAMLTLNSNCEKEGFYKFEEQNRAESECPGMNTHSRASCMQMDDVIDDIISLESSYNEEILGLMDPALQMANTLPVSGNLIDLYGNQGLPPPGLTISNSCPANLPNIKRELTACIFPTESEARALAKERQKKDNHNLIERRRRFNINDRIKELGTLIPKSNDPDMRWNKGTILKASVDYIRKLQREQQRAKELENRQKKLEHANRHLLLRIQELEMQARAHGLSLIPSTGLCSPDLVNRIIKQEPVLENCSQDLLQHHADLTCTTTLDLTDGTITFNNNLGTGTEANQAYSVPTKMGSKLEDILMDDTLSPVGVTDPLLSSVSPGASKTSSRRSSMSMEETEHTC
TEAD-YAP inh = TEAD-YAP interaction inhibition; 640,000 compounds, 1.4% hits; inhibition, % at 9.12 µM; HEK-TIYL cells, TEAD-Gal4/YAP UAS-luciferase luminescence; in the data active = inhibition above about 32%;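 note: 0% = median of test compound wells and 100% = reference inhibitor wells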
GPR151 activ = human GPR151 activation; PathHunter beta-arrestin GPR151 cells, luminescence; activation, % at 11.2 µM; 650,000 compounds, 1% hits; in the data active = activation above about 4.9%;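 note: 0% = median of compound wells and 100% = cells with positive control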
FBW7 act = activators of human E3 ligase FBW7 | Q969H0 | AlphaScreen FBW7–phospho-cyclin E peptide binding, activator screen | normalized activity (activation), % at 26.1 µM | 650,000 compounds, 0.13% hits | AID 1259310; in the data active = normalized activity above about 1.9%;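 note: purified mutant Fbw7 with reduced substrate affinity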
GPR151 confirm = human GPR151 activation, confirmation screen. AID 1508609. activation, % at 11.2 µM. 6,700 tested, under 10 active. shares compounds with GPR151 activ. GPR151 PathHunter beta-arrestin cells, luminescence, 90 min; % of EA-reagent control over plate median;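 active = mean percent activation across replicates above the confirmation screen cutoff of 4.91%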
GPR119 ag = activates human GPR119 in a GPR151 counter-screen; shares compounds with GPR151 activ; GPR119 PathHunter beta-arrestin cells, luminescence, 90 min; 0 = compound-well median, 100 = enzyme-acceptor control; activation, % at 11.2 µM; 6,700 compounds, 0.3% hits; AID 1508611;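 active = mean percent activation in the counterscreen above 29.09%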;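 note: counterscreen on off-target GPR119 to flag nonselective hits from the GPR151 activator screen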
Numbers without * were called inactive; . = not tested or not shown. Rows were chosen to be rich in hits. Some 3.5% of all compounds tested hit in one or more screens of this group.

SMILES	MITF primary	TEAD-YAP inh	GPR151 activ	FBW7 act	GPR151 confirm	GPR119 ag
O=C(CN1C(=O)NC(Cc2ccccc2)(c2ccccc2)C1=O)Nc1ccccc1F (centres undefined)	-14.0	-7.5	0.3	0.0	.	.
CSCCC(NC(=O)C1CCC(C)CC1)C(=O)NCc1ccccn1 (centres undefined)	2.7	2.3	5.0*	-0.2	-0.7	6.5
CCOC(=O)c1cccc(NC(=O)n2ncc3cc(Cl)ccc32)c1	1.5	84.6*	5.6*	-0.1	0.4	-2.9
CC(C)[C@@H](CO)Nc1ccc2ncc(-c3cccc(F)c3)n2n1	-8.7	14.4	-0.2	0.0	.	.
COC(=O)c1ccccc1NC(=O)Nc1nnc(N2CC(C)CC(C)C2)s1 (centres undefined)	10.6	3.2	6.6*	0.2	-0.5	-6.9
O=C(O)CN=C1NC2(CCCC2)Cc2ccccc21	4.8	-4.8	2.1	0.0	.	.
Cc1cc(NC(=O)c2cc3ccccc3oc2=O)n(-c2nc3ccccc3[nH]2)n1	-5.7	9.0	8.1*	0.4	0.5	5.0
CC(C)CCNC(=O)C1CCC(=O)N1C(C)C (centres undefined)	8.2	-5.9	5.2*	-0.1	0.5	3.8
c1ccc(Cn2cc(-c3ncoc3-c3ccnc(Nc4ccc(N5CCOCC5)cc4)c3)cn2)cc1	12.7	45.3*	6.0*	-0.4	-0.1	-3.3
Cc1ccc(C2CC(C(F)(F)F)n3nc(C(=O)N4CCN(c5ccccc5Cl)CC4)cc3N2)cc1 (centres undefined)	-4.5	0.9	1.0	-0.1	.	.
COc1cc(/C=C2\NC(=S)NC2=O)cc(OC)c1O	8.3	-2.9	0.0	0.0	.	.
C[C@H](NS(=O)(=O)c1cccc2nsnc12)C(=O)Nc1ccc2c(c1)CCC2	-10.5	1.7	1.3	-0.2	.	.
CCOC(=O)C(C(=O)NCc1ccccc1)C1CCCCC1 (centres undefined)	-14.2	-3.6	5.9*	-0.1	-1.1	-0.6
CCC(C)(C)NC(=O)C(c1ccncc1)N(CCOC)C(=O)Cn1nnc2ccccc21 (centres undefined)	6.5	0.9	0.1	0.0	.	.
Cc1ccc(CN2CCN(Cc3ccc4nonc4c3)CC2CCO)cc1 (centres undefined)	11.2	-1.1	-0.6	0.2	.	.
COc1ccc(/C=N\NC(=O)c2ccc([N+](=O)[O-])cc2)cc1Cl	17.7	9.1	6.5*	0.2	0.7	2.0
CCn1c(SCC(=O)c2ccccc2)nc2c(c1=O)SC(C)C2 (centres undefined)	6.6	10.3	5.3*	-0.2	0.0	4.6
CC(C)Oc1ccc(C(=O)NC(=S)N2CCOCC2)cc1	2.2	-17.4	13.1*	0.0	0.5	15.0
CCCS(=O)(=O)N1CCN(Cc2nc(C(C)(C)C)cs2)CC1	-2.3	-1.3	8.8*	0.2	0.6	3.8
CC(=O)N1CCc2c([nH]c3c(C)cccc23)C12CCN(CCC#N)C2 (centres undefined)	20.0	-1.8	0.9	-0.4	.	.
CCCCNc1cc(-c2ccc(Cl)cc2)ncn1	-7.2	-44.7	-1.3	0.2	.	.
COc1ccc(CN2CCN(Cc3ccc(OC)c(OC)c3OC)CC2)c(OC)c1	41.0	2.2	11.5*	0.1	-0.7	8.0
CC(C)CCNC(=O)c1cc2c(s1)CS(=O)(=O)C2	11.3	0.8	6.5*	-0.1	0.4	10.2
CC(=O)Nc1cc(N2C(=O)C3C4C=CC(C4)C3C2=O)ccc1Cl (centres undefined)	-16.1	-2.9	1.5	-0.1	.	.
O=C(COC(=O)c1cc2cc([N+](=O)[O-])ccc2oc1=O)c1ccccc1	15.1	10.7	-1.6	1.8	.	.
SMILES	MITF primary	TEAD-YAP inh	GPR151 activ	FBW7 act	GPR151 confirm	GPR119 ag
CCC(=O)NC(=S)Nc1ccc(NC(=O)c2ccc(OC)cc2)cc1	-8.8	8.3	6.6*	0.1	0.2	6.7
CCn1ccnc1CN(C)Cc1ccc(OCC(O)CN2CCc3ccccc3C2)cc1 (centres undefined)	0.3	4.4	10.1*	-0.1	-0.3	-16.2
CC(C)(C)NC(=O)Cn1nc(C(=O)O)c2ccccc2c1=O	-7.2	-7.4	5.9*	-0.2	-1.2	-11.6
CCCC1=NN2C(=N)/C(=C/c3ccc(N(C)C)cc3)C(=O)N=C2S1	6.6	2.1	0.7	-0.2	.	.
COc1ccc(C(=O)N/N=C/c2cccc3ccccc23)cc1	16.4	-27.3	1.4	0.1	.	.
O=c1nc(N/N=C/c2ccc(O)cc2)cn[nH]1	27.6	-2.4	-3.3	0.1	.	.
O=C(CN1C(=O)c2ccccc2C1=O)Nc1nnc(CCc2ccccc2)s1	12.7	-5.5	0.7	0.3	.	.
O=C(NCCc1nnc2n1CCN(Cc1ccccc1F)CC2)c1ccoc1	-15.1	-3.4	-0.7	0.0	.	.
Cc1ccc(C(=O)Nc2cc(C)c(C)cc2O)cc1	0.4	0.2	-3.5	-0.1	.	.
CCOC(=O)CSc1nc2c(c(=O)n(CC)c(=O)n2C)n1C	-10.4	-3.3	-0.1	0.0	.	.
CCN(C(=O)c1ccc([N+](=O)[O-])cc1Cl)c1ccccc1C	8.2	-2.4	8.6*	0.1	-0.7	-8.7
COc1ccccc1C1c2c(oc3ccc(C)cc3c2=O)C(=O)N1CCN1CCOCC1 (centres undefined)	-9.0	2.6	12.7*	0.0	0.8	6.6
CC(C)c1ccc(NC(=O)Nc2cccs2)cc1	10.6	-47.6	0.3	0.6	.	.
CC1(C)CC(=O)C2=C(C1)Nc1cc(C(=O)c3ccccc3)ccc1N1C(=O)c3ccccc3C21 (centres undefined)	2.0	16.9	5.1*	-0.2	1.3	9.1
CC(C)N1CCC(N2CCN(Cc3ccc(-c4ccc(Cl)cc4)o3)CC2CCO)CC1 (centres undefined)	4.8	-1.2	6.6*	0.0	1.6	13.4
c1cncc(-c2nc(-c3ccncc3)cc(N3CCCCC3)n2)c1	13.2	15.9	5.2*	0.0	-1.1	-8.4
NNC(=O)c1ccc(CS(=O)(=O)c2ccccc2)o1	-3.7	-18.7	-0.1	-0.2	.	.
CCOc1cc(C2NC(=O)NC(C)=C2C(=O)OCc2ccc(C)cc2)ccc1O (centres undefined)	2.1	-3.7	0.4	-0.1	.	.
COc1ccccc1NC(=O)CSc1nnc(CCNC(=O)c2ccc(C)cc2)n1C	11.9	-0.9	6.1*	0.0	0.9	3.6
CC(=O)c1oc2ccccc2c1NC(=O)CN1CCCCC1	6.1	-4.7	5.6*	-0.1	0.9	-8.6
CC(C)Cc1nc(SCC(=O)Nc2ccccc2)c2c(=O)n(C)c(=O)n(C)c2n1	-13.4	3.6	8.1*	-0.1	0.3	10.8
Cc1ccc(C(=O)COC(=O)c2ccccc2O)cc1	8.4	2.4	-6.0	0.1	.	.
COc1cc(Nc2nc(Nc3ccc(C(F)(F)F)cc3)nc3c2ncn3-c2ccsc2)cc(OC)c1OC	16.8	7.4	0.5	-0.1	.	.
COc1ccccc1OCCOCCn1cnc2ccccc2c1=O	-3.0	-13.8	14.0*	0.1	-0.1	-0.2
